Data: PubChem BioAssay (EPA / NIEHS)
Records with an inconclusive call do not appear. Active and inactive are the calls of the source. Rule for the calls: active = hit-call score of the fitted dose curve at least 0.9, where 1 is the maximum; inconclusive = response in the unintended direction; inactive = score below 0.9.

Experiment: ACEA_ER_AUC_viability: ACEA Biosciences xCELLigence Real-Time Cell Analysis on Estrogen Receptor Agonism for Viability (AID 2283782);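 note: hit means loss of impedance signal meaning reduced cell growth or viability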
In short: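 Read-out: real-time electrical impedance (RT-CES) area under curve, loss of signal taken as reduced viability, normalized to DMSO baseline. T-47D cells, charcoal-stripped serum medium, compounds up to 100 uM final, continuous exposure, 80 h.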

| Compound | AC50 | outcome |
| --- | --- | --- |
| CCCCCCOC(C)=O | 38.5 µM (active) | – |
| C=C1CC[C@H]2O[C@]2(C)CC[C@@H]2[C@@H]1CC2(C)C | – | inactive |
| CCC(CC)CO | – | inactive |
| O=C1CCC(=O)N1 | 50 µM (active) | – |
| Cc1cc(N)n(-c2ccccc2)n1 | – | inactive |
| C/C=C(\C)C(=O)OC/C=C(\C)CCC=C(C)C | 78.2 µM (active) | – |
| C=C(C)C(=O)OCCC(F)(F)C(F)(F)C(F)(F)C(F)(F)C(F)(F)C(F)(F)C(F)(F)C(F)(F)F | – | inactive |
| C=C/C(C)=C/C/C=C(\C)CCC=C(C)C | 89.9 µM (active) | – |
| CCCCCCCCCC(=O)OCC | – | inactive |
| CCCCCCCCSCc1cc(C)c(O)c(CSCCCCCCCC)c1 | – | inactive |
| CC(O)COCC(C)O (stereo not drawn) | – | inactive |
| NS(=O)(=O)c1cc(C(=O)O)c(NCc2ccco2)cc1Cl | – | inactive |
| CC(C)COC(=O)c1ccccc1 | – | inactive |
| OC[C@@H](O)[C@H](O)[C@@H](O)[C@@H](O)CO | – | inactive |
| C=C(C)C(=O)OCCOCCOC(=O)C(=C)C | 21.2 µM (active) | – |
| C=C(C)CCCC(C)CCO (stereo not drawn) | 50 µM (active) | – |
| CC(C)Cc1ccc(C(C)C(=O)O)cc1 (stereo not drawn) | – | inactive |
| CCOC(=O)C(=O)OCC | – | inactive |
| CC1=CC[C@@H](C(C)(C)O)CC1 | – | inactive |

| Compound | AC50 | outcome |
| --- | --- | --- |
| CCCCCCCCCCCCCCCCCC(=O)OCCCCCCCCCCCCCC(C)C | 77 µM (active) | – |
| c1ccc(-c2nn[nH]n2)cc1 | – | inactive |
| CC1=CC(=O)[C@H]2C[C@@H]1C2(C)C | 31 µM (active) | – |
| CCOC(=O)CC1(C)OCC(C)O1 (stereo not drawn) | – | inactive |
| O=C(O)c1ccc(C(=O)O)c(C(=O)O)c1 | – | inactive |
| CCCCC(CC)COC(=O)COc1ccc(Cl)cc1C (stereo not drawn) | – | inactive |
| O=C(O)c1cc(C(=O)O)c(C(=O)O)cc1C(=O)O | – | inactive |
| CC1=CC[C@@H]2C[C@H]1C2(C)C | 18.7 µM (active) | – |
| [Cu+] | – | inactive |
| CC1=CC(C)C(C=O)C(C)C1 (stereo not drawn) (tested in a mixture with another compound) | 50 µM (active) | – |
| O=C(O)c1cc2ccccc2cc1O | – | inactive |
| NC(=O)c1c(Cl)cccc1Cl | – | inactive |
| CCOC(=O)CC(C)C | – | inactive |
| Brc1cc(Br)cc(Br)c1 | – | inactive |
| CC(=O)CCC(=O)O | – | inactive |
| Cc1ccc(C(C)(C)O)cc1 | – | inactive |
| CCCCOCC(C)OCC(C)O (stereo not drawn) | – | inactive |
| CC(C)(O)C(=O)c1ccc(OCCO)cc1 | – | inactive |
| N#CCCNCCC#N | – | inactive |
